# A selection: hits, their analogues and other compounds. The true share with any hit is near 1.5%.
# CD11b adhes inh = CD11b/CD18-fibrinogen binding inhibition | P05107+P11215 | K562 CD11b/CD18 adhesion to fibrinogen, ATPlite luminescence; Mn2+ added to activate the integrin | inhibition, % at 10 µM | 93,000 compounds, 0.54% hits;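 active = primary inhibition of 50% or more at 10 µM, then 40% or more on retest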
# Target sequence (P05107 whole entry, looked up, other chains not shown): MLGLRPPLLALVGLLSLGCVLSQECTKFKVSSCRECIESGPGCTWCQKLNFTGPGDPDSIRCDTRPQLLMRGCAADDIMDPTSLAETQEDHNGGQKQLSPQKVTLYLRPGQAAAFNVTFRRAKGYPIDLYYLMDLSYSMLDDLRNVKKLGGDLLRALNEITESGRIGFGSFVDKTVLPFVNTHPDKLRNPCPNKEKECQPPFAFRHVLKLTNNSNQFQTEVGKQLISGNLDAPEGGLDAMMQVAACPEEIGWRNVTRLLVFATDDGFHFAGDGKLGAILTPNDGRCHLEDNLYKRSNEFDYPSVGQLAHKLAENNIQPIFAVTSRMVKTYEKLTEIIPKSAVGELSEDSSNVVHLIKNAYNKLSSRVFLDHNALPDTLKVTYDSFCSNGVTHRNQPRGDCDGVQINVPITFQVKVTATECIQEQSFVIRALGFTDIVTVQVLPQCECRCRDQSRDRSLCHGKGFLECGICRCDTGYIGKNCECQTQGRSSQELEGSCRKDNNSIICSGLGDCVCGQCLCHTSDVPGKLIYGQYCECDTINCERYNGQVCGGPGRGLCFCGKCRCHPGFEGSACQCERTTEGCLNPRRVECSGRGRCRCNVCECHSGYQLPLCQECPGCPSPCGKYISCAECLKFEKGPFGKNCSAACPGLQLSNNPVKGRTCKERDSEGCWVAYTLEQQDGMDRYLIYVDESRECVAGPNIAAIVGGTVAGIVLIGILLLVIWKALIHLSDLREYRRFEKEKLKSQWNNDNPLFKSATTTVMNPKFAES
# Phagocytosis inh = blocks phagocytosis by macrophages. J774A.1 macrophage IgG-bead phagocytosis, imaging. inhibition, % at 5 µM. 110,000 compounds, 0.07% hits;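 active = inhibition above the mean of the plate negative controls plus 5 SD, cut at about 13% in these data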;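 also: phagocytic index as fraction of beads internalized from green versus red external bead signal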
# Mac1 fbg enh = enhancers of human CD11b/CD18 binding to fibrinogen; K562 CD11b/CD18 adhesion to fibrinogen, ATPlite luminescence; 93,000 compounds, 0.07% hits; P05107+P11215; AID 1499; activation, % at 10 µM;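 active = 10 µM primary screen giving 50% or more activity, confirmed by 40% or more on retest at that dose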
# MRP1 act = activates MRP-1 | H69AR cells + doxorubicin, viability rescue, CellTiter-Glo | viability increase, % at 10 µM | 140,000 compounds, 0.61% hits | AID 799;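 active = viability gain under doxorubicin at or above a set limit, the compound median plus 3 SD, cut at about 4.7% in these data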;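 also: MRP-1 overexpressing cells given doxorubicin 25 µM after compound pretreatment; 18-22 h compound pretreatment then 72 h with doxorubicin before readout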
# FAK inh = blocks human focal adhesion kinase activity; Q05397; 97,000 compounds, 0.84% hits; biochemical FAK kinase activity assay; inhibition, %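 (tested at 7 µM)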
# MRP reversal = compounds reversing MRP-mediated drug resistance | H69AR cells + 2 uM doxorubicin, CellTiter-Glo, 72 h | differential viability (reversal), % at 10 µM | 85,000 compounds, 0.04% hits;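 active = viability drop by adding the cancer drug above about 55%, with treated viability meeting a 40% cutoff, limit read from the data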;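 also: larger differential means the compound sensitizes cells more to doxorubicin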
# FAK inh conf = confirmation of human focal adhesion kinase (FAK) inhibitors. FAK kinase biochemical inhibition assay. 750 compounds, 28% hits. inhibition, % at 7 µM. shares compounds with FAK inh
# A number is an active result; – = inactive; · = not tested or not shown. Rule as the data show it, unless noted: active = inhibition above about 19%; inactive = the rest.
SMILES,CD11b adhes inh,Phagocytosis inh,Mac1 fbg enh,MRP1 act,FAK inh,MRP reversal,FAK inh conf
c1ccc(-c2nnc(-c3ccccc3)c(-c3c[nH]c4ccccc34)n2)cc1,–,–,–,–,–,–,·
CCOC(=O)c1cc2sc(C)cc2n1CC(=O)N(CC)CC,·,·,·,–,30,–,–
c1csc(Cc2nn3c(-c4n[nH]c5c4CCC5)nnc3s2)c1,–,–,–,–,28,–,–
CCOC(=O)c1c(C)c(C(=O)NCc2ccccc2OC)c(C)n1C,–,–,–,–,46,–,–
O=C(Nc1ccccc1)c1cc2ccccc2o1,·,·,·,–,–,–,·
O=C(O)CCC(=O)OCC1CCCO1 (centres undefined),–,–,–,–,–,–,·
Nc1ncnc2nc(SCc3ccc(Cl)cc3Cl)[nH]c12,–,–,–,–,25,·,–
O=C(CNC(=O)c1ccc([N+](=O)[O-])cc1)N/N=C\c1ccc(OC(=O)c2ccccc2)cc1,–,·,–,–,25,·,–
c1ccc2c(-c3ccncc3)c[nH]c2c1,–,–,–,–,21,–,–
CCCC(=O)Nc1nc2nc(-c3ccccc3)cc(-c3ccccc3)n2n1,·,·,·,–,–,–,·
COc1cccc(C(=O)Nc2c(C(N)=O)oc3ccccc23)c1,–,–,–,–,21,–,–
CCc1ccc2nc3n[nH]c(N)c3cc2c1,·,·,·,–,40,·,20
CC(C)Cn1[nH]c2c3c(ccc2c1=O)C(=O)c1ccccc1C3=O,·,·,·,–,27,·,–
COCCNC(=O)C(c1ccc(C)o1)N(C(=O)c1snc(C(N)=O)c1N)c1ccc(C)cc1 (centres undefined),–,–,–,–,–,–,·
CCN1CCc2c(sc(N)c2C#N)C1,–,–,–,–,26,–,19
COc1ccccc1-n1c(CNc2ccc(F)cc2)nnc1SCC(=O)Nc1cc(C)on1,·,·,·,–,–,–,·
O=c1[nH]c(Nc2ccc(F)cc2)cc2ccccc12,–,–,–,–,35.7,·,–
O=C(NC(=S)Nc1ccccc1)c1cc(-c2ccccc2)nc2ccccc12,–,·,–,–,–,·,·
COc1ccc(-c2nn3c(-c4ccccc4)nnc3s2)cc1,–,·,–,–,–,–,·
Cc1cccc(OCc2nnc(SCC(=O)N3c4ccccc4Sc4ccc(Cl)cc43)o2)c1,·,–,·,–,·,·,·
Cn1c(SCC(=O)N2CCCCC2)nc2c([nH]c3ccccc32)c1=O,–,–,–,–,24,–,–
CCN(CCO)c1nc(SC)nc2c1sc1nc(-c3ccco3)c3c(c12)CCC3,–,–,117,–,72,·,–
Cc1ccc2[nH]c(=O)c(C(c3nnnn3CCc3ccccc3)N3CCOCC3)cc2c1 (centres undefined),–,–,–,–,–,–,·
COCCNC(=O)C(c1ccc(C)o1)N(C(=O)c1snc(C(N)=O)c1N)c1cccc(C)c1 (centres undefined),–,–,–,–,20,–,–
O=C1c2ccccc2C(=O)c2c1ccc1c(=O)n(-c3ccccc3)[nH]c21,·,–,·,–,·,·,·
SMILES,CD11b adhes inh,Phagocytosis inh,Mac1 fbg enh,MRP1 act,FAK inh,MRP reversal,FAK inh conf
CCOC(=O)Cc1csc(NC(=S)NC(=O)c2ccc(Cl)cc2)n1,–,–,–,–,–,·,·
Cc1cccn2c(=O)c(C=Nc3ccccc3)c(NCc3ccco3)nc12,–,–,–,–,24,–,–
O=C(Nc1ccc2c(c1)OCCO2)c1cccc2nc3ccccc3nc12,·,·,·,–,38,·,–
Nc1ncnc2nc(Sc3ccc(Cl)cc3)[nH]c12,–,–,–,–,–,–,·
CC1CCCCN1S(=O)(=O)c1ccc(C(=O)Nc2sccc2C(N)=O)cc1 (centres undefined),–,–,–,–,–,–,·
COc1cc(/C=C(/C#N)c2nc3ccccc3[nH]2)ccc1OCc1ccc(C(=O)O)o1,–,–,–,–,–,·,·
Cc1cc2nnc(SC(C)C#N)n2c2ccccc12 (centres undefined),·,·,·,–,35.1,·,–
c1coc(-c2nnc3sc(Cc4cccs4)nn23)c1,–,–,–,–,25,–,–
CN1C(=O)/C(=C/c2ccccc2OCc2ccccc2F)NC1=S,·,·,·,–,21,·,–
N=c1n(CCN2CCOCC2)c2ccccc2n1CC(=O)c1ccc(Cl)c(Cl)c1,–,–,–,–,95.3,–,–
CCOC(=O)C1=C(C)NC2=C(C(=O)CCC2)C1c1cccs1 (centres undefined),–,–,–,–,–,–,·
Cn1cc(Cl)c(C(=O)NC(=S)Nc2sc3c(c2C#N)CCCCC3)n1,·,–,·,–,·,·,·
CCCCOC(=O)Cn1c(=N)n(CCN2CCOCC2)c2ccccc21,·,·,·,·,–,–,·
COCCNC(=O)C(c1ccc(C)o1)N(C(=O)c1snc(C(N)=O)c1N)c1ccc(C)c(C)c1 (centres undefined),–,–,–,–,23,–,–
CCN(CC)CC(=O)n1c2c(c3ccccc31)CCCC2,–,–,–,–,·,–,·
O=C(Cc1ccc(S(=O)(=O)N2CCOCC2)s1)Nc1nc2c(s1)CCCC2,–,–,–,–,23,–,–
O=C(N/N=C/c1cc(Cl)cc([N+](=O)[O-])c1O)NC12CC3CC(CC(C3)C1)C2,·,–,·,–,·,·,·
COc1ccc(/C=N/NC(=O)c2ccn[nH]2)cc1COc1ccc(Cl)cc1Cl,–,–,–,–,21.2,·,–
Cc1ccc(NCc2ccccc2O)cc1,–,–,–,–,–,–,·
COc1ccc(-c2nn3c(-c4ccc(F)cc4)nnc3s2)cc1,–,–,–,–,35.5,–,–
Nc1ccc(S(=O)(=O)c2ccc(Cl)cc2)cc1,–,–,–,–,–,–,·
CCC(=O)Nc1nc2nc(-c3ccccc3)cc(-c3ccccc3)n2n1,–,–,–,–,24,·,–
CCOc1ccc(/C=C/C(=O)NCc2ccccc2)cc1,·,–,·,–,·,·,·
c1cc2ccc3ccc(CN4CCOCC4)c4ccc(c1)c2c34,·,·,·,–,40.8,–,40.6
CC1CCCN(C(=O)C2CCN(S(=O)(=O)c3cccc4cccnc34)CC2)C1 (centres undefined),–,–,–,–,–,–,·
SMILES,CD11b adhes inh,Phagocytosis inh,Mac1 fbg enh,MRP1 act,FAK inh,MRP reversal,FAK inh conf
CCOc1ccc2nc(NC3=NC(c4ccc(OC)cc4)CC(=O)N3)nc(C)c2c1 (centres undefined),·,·,·,–,36,·,25
COc1ccc(-c2csc(NC(=O)c3ccc(S(=O)(=O)N4CCc5ccccc5C4)cc3)n2)c(OC)c1,·,–,·,–,·,·,·
CCOCCOC(=O)C1=C(C)NC2=C(C(=O)CC(c3cccs3)C2)C1c1ccsc1 (centres undefined),–,–,–,–,22.1,–,21.1
Cn1cnnc1SCC(=O)Nc1sc2c(c1C(N)=O)CCC2,·,·,·,–,23,–,–
Cc1cc(N)ccc1N1CCCC1,·,·,·,–,74,·,58
Clc1ccccc1-c1nc(N/N=C/c2cccnc2)c2ccccc2n1,·,·,·,–,–,–,·
CCN(CC)C(=O)COc1ccc(C=O)cc1OC,·,–,·,–,·,·,·
Cc1ccc(-c2n[nH]c(=S)n2/N=C/C=C\c2ccccc2[N+](=O)[O-])cc1,–,·,–,–,29.1,–,–
CN1CCN(CC(=O)n2c3c(c4ccccc42)CCCC3)CC1,–,–,–,–,20,–,–

# From PubChem
